# Where “and” joins values, the source holds several entries; their conditions need not be identical. Identical values can stand only once. Results filed as inconclusive are left out. Where a call stands in place of a potency, no number is given. Unmarked numbers belong to inactive results. Calls of active or inactive are those of the source. Unless noted, calls come from the whole dose curve; as a rule, active = well fitted curve in the direction sought with a large enough effect; inconclusive = small, poorly fitted or top-dose-only effect, or another doubt; inactive = no such curve, though single readings can be large; an effect the other way counts as inactive or inconclusive.
# Tests used:
# [1] = target: Calcium and integrin-binding protein 1 (Homo sapiens) (UniProt Q99828); experiment: Primary qHTS for Identification of Calcium Integrin Binding Protein 1 (CIB1) Competitor (AID 1508620); conditions: CIB1-GST / FITC-alphaIIb peptide fluorescence polarization; series mostly up to 114 µM;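 note: GST tagged CIB1 binding a fluorescein labelled alphaIIb integrin peptide tracer; top concentration of the series differs between compounds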
# Calcium and integrin-binding protein 1 (Homo sapiens), sequence (Q99828 whole entry, looked up): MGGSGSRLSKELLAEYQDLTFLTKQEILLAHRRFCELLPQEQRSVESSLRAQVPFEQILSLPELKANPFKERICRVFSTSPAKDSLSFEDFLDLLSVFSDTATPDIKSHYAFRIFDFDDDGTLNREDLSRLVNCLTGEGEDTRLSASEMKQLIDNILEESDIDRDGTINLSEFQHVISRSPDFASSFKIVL
# Summary of the method: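 CIB1-GST (1 uM final) and compound incubated 15 min at room temperature before adding FITC-alphaIIb peptide tracer (100 nM final). Competition for binding read by fluorescence polarization (ex 480, em 540) after another 15 min at room temperature.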
# [2] = target: Cytochrome P450 2C9 (Homo sapiens) (UniProt P11712); experiment: Cytochrome P450 family 2 subfamily C member 9 (CYP2C9) small molecule antagonists: luciferase biochemical (cell-free) qHTS assay (AID 1645842; active = well fitted curve in the direction sought with a large enough effect in the repeat runs; an effect the other way counts as inactive or inconclusive; note: nearly all actives have a fitted effect of over 55% in size; note: potency is the fitted concentration of half-maximal effect); conditions: P450-Glo CYP2C9 enzyme assay, luciferin luminescence; series mostly up to 57.4 µM
# Cytochrome P450 2C9 (Homo sapiens), sequence (P11712 whole entry, looked up): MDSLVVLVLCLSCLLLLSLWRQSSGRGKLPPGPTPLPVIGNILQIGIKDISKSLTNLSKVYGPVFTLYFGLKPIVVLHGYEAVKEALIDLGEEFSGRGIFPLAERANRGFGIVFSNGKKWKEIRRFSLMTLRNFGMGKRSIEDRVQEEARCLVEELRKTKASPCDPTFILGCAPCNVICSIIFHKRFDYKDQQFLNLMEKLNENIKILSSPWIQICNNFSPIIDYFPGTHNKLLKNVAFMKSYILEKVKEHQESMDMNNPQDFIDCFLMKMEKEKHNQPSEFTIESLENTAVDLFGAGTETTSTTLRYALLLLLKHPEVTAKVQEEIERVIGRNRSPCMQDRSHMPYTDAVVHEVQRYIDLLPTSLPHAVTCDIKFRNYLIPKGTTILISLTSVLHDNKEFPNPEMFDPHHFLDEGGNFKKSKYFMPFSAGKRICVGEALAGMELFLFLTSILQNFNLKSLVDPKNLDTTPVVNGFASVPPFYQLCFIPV
# Summary of the method: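 Luminescence, after 20 min with luciferin detection reagent, reflected CYP2C9 turnover during a 1 h NADPH-driven reaction at 37C. Enzyme-substrate mix contained 0.4% bovine serum albumin and was preincubated with compound 10 min at room temperature.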
# [3] = Primary qHTS for inhibitors of nuclear receptor binding SET domain protein 2 (NSD2) in an isogenic RCH-ACV NSD2 p.E1099K mutant (9B) (AID 1645876); conditions: RCH-ACV (leukaemia line) NSD2 E1099K (9B) viability, CellTiter-Glo, 72 h; series mostly up to 44.9 µM; note: nearly all actives have a fitted effect of over 70% in size; note: potency is the fitted concentration of half-maximal effect
# [4] = target: N-terminal Xaa-Pro-Lys N-methyltransferase 1 (Homo sapiens) (UniProt Q9BV86); experiment: Confirmatory qHTS for Inhibitors of N-terminal methyltransferase 1 (NTMT1): MTaseGlo Assay (AID 1645874); conditions: NTMT1 enzyme, MTase-Glo SAH luminescence; series mostly up to 100 µM;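 note: luminescence from SAH made as NTMT1 methylates SPKRIA peptide using SAM; nearly all actives have a fitted effect of over 65% in size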
# N-terminal Xaa-Pro-Lys N-methyltransferase 1 (Homo sapiens), sequence (Q9BV86 whole entry, looked up): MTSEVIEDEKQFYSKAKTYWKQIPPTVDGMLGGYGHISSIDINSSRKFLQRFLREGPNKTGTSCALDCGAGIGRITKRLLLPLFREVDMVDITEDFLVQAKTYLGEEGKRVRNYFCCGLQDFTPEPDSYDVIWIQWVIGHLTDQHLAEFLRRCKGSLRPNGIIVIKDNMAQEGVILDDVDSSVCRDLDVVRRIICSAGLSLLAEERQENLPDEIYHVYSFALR
# Summary of the method: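 Luminescent MTase-Glo read-out of SAH. 125 nM NTMT1, 100 uM SAM, 1 uM SPKRIA substrate, 30 min RT reaction after 15 min compound preincubation. Normalized to no-enzyme and DMSO controls; Hill fit.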
Compound,Potency [1],Potency [2],Potency [3],"activity change, negative = viability loss [3]",Potency [4]
Cc1ccc(-c2ccc3c(ccc4sc5c(c43)NC[C@@H](C)NC5=O)n2)cn1,inactive,inactive,,,
c1cn2cc(-c3ccc4cn[nH]c4c3)nc(Nc3ccc(N4CCOCC4)cc3)c2n1,inactive,0.601 µM (active),325 nM (active),,
O=C(Cc1ccc(-c2ccccc2)cc1)NC1CCC1,inactive,6.74 µM (active),inactive,,
O=C(Nc1c(-c2cccs2)nc2ccccn12)c1ccc(Cl)cc1,inactive,15.1 µM (active),inactive,,
Cc1ccc(NC(=O)Nc2cc(C(F)(F)F)ccc2F)cc1Nc1ccc2c(c1)NC(=O)/C2=C\c1ccc[nH]1,inactive,inactive,11.5 µM (active) and 16.6 µM (active),,
O=C(CSc1nc2c(c(=O)n1-c1ccccc1)SCC2)Nc1ccc(-c2ccccc2)cn1,inactive,0.379 µM (active),36.5 nM (active),,
CC(C)c1nnc(-c2ccc(-c3ccccc3)nc2)n1-c1cccc2nonc12,inactive,13.5 µM (active),inactive,,
Cc1cc(C)c(Nc2ccnc(Nc3ccc(C#N)cc3)n2)c(C)c1,inactive,3.79 µM (active),4090 nM (active),,
CN(C)C1CCN(C(=O)c2ccc(NC(=O)Nc3ccc(-c4nc(N5CCOCC5)nc(N5CCOCC5)n4)cc3)cc2)CC1,inactive,inactive,41.7 nM (active),,
COc1ccc(Oc2cc(C)c(-c3csc(NC(=O)c4ccncc4)n3)c(C)c2)cc1,inactive,4.77 µM (active),163 nM (active),,
COc1cc(Br)c(Nc2nc(-c3c(C)nc4ncccn34)cs2)c(Br)c1,inactive,8.49 µM (active),1450 nM (active),,
CN(C)C/C=C/C(=O)Nc1cccc(C(=O)Nc2ccc(Nc3nccc(-c4cccnc4)n3)cc2)c1,inactive,inactive,649 nM (active),,
CC1(C)CC(=O)C2=C(C1)NC(=S)NC2c1cccc(O)c1 (configuration not stated),inactive,2.13 µM (active),728 nM (active),,
CCCC1(c2ccccc2)NC(=O)N(CC(=O)N(C)Cc2c(F)cccc2Cl)C1=O (configuration not stated),inactive,12 µM (active),inactive,,
Cc1cc(Nc2cc(N3CCN(C)CC3)nc(/C=C/c3ccccc3)n2)n[nH]1,inactive,inactive,728 nM (active) and 934 nM (active),,
COc1ccc(Cl)c(Nc2nc3ccccc3nc2NS(=O)(=O)c2cccc(NC(=O)C(C)(C)N)c2)c1,inactive,2.68 µM (active),3.65 µM (active) and 5.9 µM (active),,
COc1cc(C(=O)NC2CCN(C)CC2)ccc1Nc1ncc2c(n1)N(C1CCCC1)CC(F)(F)C(=O)N2C,inactive,inactive,20.5 nM (active),,
COc1cc2nc(N3CCC(N4CCCCC4)CC3)nc(NC3CCCCCC3)c2cc1OC,inactive,inactive,2300 nM (active),,
CC(C)[C@@H](CS(=O)(=O)C(C)C)N1C(=O)[C@@](C)(CC(=O)O)C[C@H](c2cccc(Cl)c2)[C@H]1c1ccc(Cl)cc1,inactive,15.1 µM (active),1.15 µM (active) and 833 nM (active),,
Cc1cc(NC(=O)Nc2ccc(F)c(F)c2)n(-c2ccccc2)n1,inactive,12 µM (active),inactive,,
COc1ccc(C2=N[C@@H](c3ccc(Cl)cc3)[C@@H](c3ccc(Cl)cc3)N2C(=O)N2CCNC(=O)C2)c(OC(C)C)c1,inactive,inactive,3650 nM (active),,
COc1ccc(-c2cnc3ccc(NCc4ccc(S(N)(=O)=O)cc4)nn23)cc1OC,inactive,6.74 µM (active),9160 nM (active),,
COC(=O)N[C@@H](C)CNc1nccc(-c2cn(C(C)C)nc2-c2cc(Cl)cc(NS(C)(=O)=O)c2F)n1,inactive,inactive,inactive,,
Cc1cc(C)nc(NS(=O)(=O)c2ccc(NC(=S)NC(=O)COc3ccc(Br)cc3Cl)cc2)n1,inactive,10.7 µM (active),inactive,,
CN1CCc2nc(C(=O)N[C@@H]3C[C@@H](C(=O)N(C)C)CC[C@@H]3NC(=O)C(=O)Nc3ccc(Cl)cn3)sc2C1,inactive,inactive,inactive,,

Compound,Potency [1],Potency [2],Potency [3],"activity change, negative = viability loss [3]",Potency [4]
O=C(Nc1ccc(S(=O)(=O)Nc2nccs2)cc1)C(c1ccccc1)c1ccccc1,inactive,0.674 µM (active),inactive,,
CC(C)S(=O)(=O)NC[C@H](C)c1ccc(NC(=O)c2cc(F)cc(F)c2)cc1,inactive,7.56 µM (active),inactive,,
O=C(CC(c1ccccc1)c1ccccc1)N1CCN(C(c2ccccc2)c2ccccc2)CC1,inactive,4.77 µM (active),7280 nM (active),,
CC(C)Oc1ccc(C(=O)NC(CNC(=O)CN(C)C)Cc2ccc(-c3cn4cccc(C(C)O)c4n3)cc2)cc1Cl (configuration not stated),inactive,13.5 µM (active),163 nM (active),,
C#CCN(Cc1cc2c(=O)n(C)c(CN3CCN(C)CC3)nc2cc1Cl)c1ccc(C(=O)NCc2cccnc2)cc1,inactive,12 µM (active),inactive,,
COc1ccc2cc(C(C)C(=O)Oc3ccc(C(N)=S)cc3)ccc2c1 (configuration not stated),inactive,21.3 µM (active),inactive,,
CC(C)(C#N)c1ccc(N2C(=O)OCc3cnc4ccc(-c5cnc6ccccc6c5)cc4c32)cc1,inactive,2.68 µM (active),728 nM (active),,
CC[C@H](CO)Nc1nc(NCc2ccc(-c3ccccn3)cc2)c2ncn(C(C)C)c2n1,inactive,0.19 µM (active),459 nM (active),,
O=C(NCc1cccc(O)c1)c1cc2cc(F)ccc2[nH]1,inactive,13.5 µM (active),18300 nM (active),,
O=C(COc1cccc2c(=O)[nH]ccc12)c1ccccc1,inactive,8.49 µM (active),inactive,,
CC(=O)N1CCN(Cc2ccc([C@H](C)Nc3nccc(N4C(=O)OC[C@@H]4C(C)C)n3)cc2)CC1,inactive,23.9 µM (active),inactive,,
Cc1nc(NC(=O)N2CCCC2C(N)=O)sc1-c1csc(C(C)(C)C)n1 (configuration not stated),inactive,inactive,4590 nM (active),,
COc1cc2ncnc(N3CCC(Oc4cnc5ccccc5n4)C3)c2cc1OC (configuration not stated),inactive,10.7 µM (active),258 nM (active),,
COc1cc(N)c(Cl)cc1C(=O)NC[C@@H]1CCN2CCC[C@@H]12,inactive,9.52 µM (active),inactive,,
CCCCNc1ncc2c(-c3ccc(CN4CCN(C)CC4)cc3)cn(C3CCC(O)CC3)c2n1 (configuration not stated),inactive,15.1 µM (active),1.64 µM (active) and 2.95 µM (active),,
CC1(C)CCC2(C(=O)OC3OCC(O)C(O)C3O)CCC3(C)C(=CCC4C5(C)CC(O)C(OC6OC(COC7OCC(O)C(O)C7O)C(O)C(O)C6O)C(C)(C)C5CCC43C)C2C1 (configuration not stated),inactive,,,-10.4% [at 9.23 µM],
COC(=O)c1ccnc(-c2cc(C(=O)NCCc3ccccc3)ccn2)c1,inactive,,inactive,,
CC(C)NCC(C(=O)N1CCN(c2ncnc3c2C(C)CC3O)CC1)c1ccc(Cl)cc1 (configuration not stated),inactive,inactive,1830 nM (active),,
Cc1nc(Nc2n[nH]c3c2CN(C(=O)NC(CN(C)C)c2ccccc2)C3(C)C)c2sccc2n1 (configuration not stated),inactive,13.5 µM (active),6.5 nM (active),,
Cc1cc2c(c(=O)[nH]1)OC(C(O)CC(C)C)O2 (configuration not stated),inactive,,inactive,,inactive
C[C@@H]1CCC2C(C)(C)[C@H](O)CC[C@]2(C)[C@@]12Cc1c(O)cc3c(c1O2)CN([C@@H](CCC(=O)O)C(=O)O)C3=O (some centres not stated),inactive,,inactive,,
O=C(/C=C/c1ccc(O)cc1)N[C@@H](Cc1ccc(O)cc1)C(=O)O,inactive,,inactive,,
COc1ccc(CCO[C@@H]2CCCC[C@H]2N2CC[C@@H](O)C2)cc1OC,inactive,inactive,inactive,,
CCCn1c(=O)c2[nH]c(-c3ccc(OCC(=O)O)cc3)nc2n(CCC)c1=O,inactive,inactive,inactive,,

# Reference: PubChem BioAssay (NCATS)
